# In all, about 81,000 sequences were measured (“one-hybrid fitness for binding NBS DNA”: median about -0.1, highest 2% from about 0.36 on). The sample as a whole holds a higher share of the highest values than the screen did.
# B1: Caulobacter ParB omega fusion; a variant is named by its letters at X, in order, B8GW30 (parent)
# chain: MESVVVGEPGMSEGRRGLGRGLSALLGEVDAAPAQAPGEQLGGSREAPIEILQRNPDQPRRTFREEDLEDLSNSIREKGVLQPILVRPSPDTAGEYQIVAGERAWRAAQRAGLKTVPIMVRELDDLAVLEIGIIENVQRADLNVLEEALSYKVLMEKFERTQENIAQTIGKSXSHVANXMRLLXLPDEVQSYLVSGELTAXHARAIAAAADPVALAKQIIEGGLSVRETEALARKAPNLSAGKSKGGRPPRVKDTDTQALESDLSSVLGLDVSIDHRGSTGTLTITYATLEQLDDLCNRLTRGI
# Variants of: B1
# Assay: one-hybrid fitness for binding NBS DNA (the Noc-binding site; scaled: cognate 1, non-cognate 0); higher = stronger binding
# Conditions: with NBS DNA site
# Method in brief: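 Pre- and post-selection plasmids were Illumina-sequenced, three replicate libraries were pooled, and any variant with under 10 reads was removed. The libraries were Caulobacter ParB with four specificity codons randomised, selected in E. coli USO through a HIS3 reporter whose site is 19 bp from the promoter. Cells grew 48 hours at 37°C on M9 without histidine, with 0.1 mM IPTG and 5 mM 3-AT. Fitness is the log change in variant-to-wild-type read ratio, rescaled against cognate and non-cognate.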
row,Variant,one-hybrid fitness for binding NBS DNA
1,QKIS,0.278
2,QKYN,≤ 0.2
3,QKPS,≤ 0.2
4,QKQD,≤ 0.2
5,QKDS,0.332
6,QKRG,0.335
7,QKNP,≤ 0.2
8,QKNS,0.539
9,QKQS,0.458
10,QKYS,0.43
11,QKQP,≤ 0.2
12,QKRN,0.37
13,DCTY,≤ 0.2
14,IHHC,≤ 0.2
15,WGKE,≤ 0.2
16,WAWT,≤ 0.2
17,MWRS,≤ 0.2
18,MATS,≤ 0.2
19,CSVV,≤ 0.2
20,GFNG,≤ 0.2
21,QKCN,≤ 0.2

row,Variant,one-hybrid fitness for binding NBS DNA
1,GKLS,≤ 0.2
2,QKCH,≤ 0.2
3,QKAP,≤ 0.2
4,QKAN,≤ 0.2
5,GKLH,0.366
6,QKAS,0.498
7,GKLD,≤ 0.2
8,QKHD,≤ 0.2
9,QKCS,0.419
10,QKHS,0.494
11,QKHH,0.205
12,SLNQ,≤ 0.2
13,VERV,≤ 0.2
14,NEQT,≤ 0.2
15,RMDV,≤ 0.2
16,RYAC,≤ 0.2
17,YPLD,≤ 0.2
18,IQMR,≤ 0.2
19,QKSP,≤ 0.2
20,QKLS,0.392
21,GWLP,≤ 0.2

row,Variant,one-hybrid fitness for binding NBS DNA
1,GWLI,0.404
2,QKRF,0.258
3,QKRD,0.268
4,GWLS,≤ 0.2
5,QKLH,0.246
6,QKRH,0.579
7,QKSH,0.241
8,QKSS,0.449
9,QKLD,≤ 0.2
10,YTAV,≤ 0.2
11,HGTI,≤ 0.2
12,VPLE,≤ 0.2
13,AYGD,≤ 0.2
14,RKKE,≤ 0.2
15,KHKY,≤ 0.2
16,QKRP,0.261
17,QKGS,0.465
18,QKGD,≤ 0.2
19,QKRS,0.677
20,QKDH,0.521
21,QKDD,≤ 0.2

row,Variant,one-hybrid fitness for binding NBS DNA
1,QKGH,0.228
2,QKNH,0.286
3,QKRI,0.301
4,MPKT,≤ 0.2
5,RGWG,≤ 0.2
6,DTNG,≤ 0.2
7,IIGR,≤ 0.2
8,VAWT,≤ 0.2
9,RYQD,≤ 0.2
10,RYRD,≤ 0.2
11,RYSN,≤ 0.2
12,RYQS,0.386
13,RYRS,0.572
14,RYQH,≤ 0.2
15,RYSC,≤ 0.2
16,RYSH,≤ 0.2
17,RYSS,0.437
18,RYST,0.452
19,RYRN,≤ 0.2
20,RYSG,≤ 0.2
21,MMDT,≤ 0.2

# Source: a collection of fitness landscapes (doi:10.1016/j.celrep.2020.107928)
